Source: PubChem BioAssay AID463173 (ICCB-Longwood Screening Facility, Harvard Medical School, 2010)
Hit rate of the full screen: of about 52,000 compounds, about 4,300 (8.3%) were called active. The sample holds actives, similar compounds and a random draw of the others, so the mix is not that of the screen. Values without a mark were called inactive. No stated cut-off is given here; in the data, active means survival mostly below about 52% (no sharp cut-off); inactive means mostly above about 56%.

system: DeltatarO mutant; assay: S. aureus survival, RN4220 and DeltatarO strains – OD600, teichoic acid synthesis inhibitors, primary screen (AID 463173); conditions: S. aureus RN4220 wild type/DeltatarO growth, OD600, 18 h, stronger effect = lower value, screened at 18.75 µg/mL (by protocol)

In order of falling survival:
1. CN1CCc2nc3sc(C(=O)Nc4ccccc4C(F)(F)F)c(N)c3cc2C1  150%
2. COc1ccc(CCNC(=O)CN2C(=O)COc3ccccc32)cc1OC  126%
3. Cc1cccc(CNC(=O)CCCN2C(=O)COc3ccc(C)cc32)c1  112%
4. CC(=O)Nc1ccc(-c2cn(CC(=O)NN)cn2)cc1  111%
5. C=CCn1c(NC)nc2c1c(=O)[nH]c(=O)n2C  105%
6. CC(=O)C1=C(OC(=O)C(C)C)c2ccccc2S(=O)(=O)N1Cc1ccccc1  104%
7. CN(C)CCCNc1c2c(nc3cc(-c4cccc(F)c4)nn13)CCC2  103%
8. COc1cc(NC(=O)CC2C(=O)N(c3cccc(C)c3)C(=O)N2Cc2ccco2)cc(OC)c1 (stereo not drawn)  101%
9. Fc1ccc(CNCc2ccccc2)cc1  99%
10. COC(=O)CSc1ncc2c(n1)-c1ccccc1N(Cc1ccccc1C)S2(=O)=O  99%
11. COc1ccc(CNC(=O)Cc2ccc(NC(=O)N3CCSc4ncccc43)cc2)cc1  95%
12. O=C1CCCc2cc(S(=O)(=O)NCC3CCC(C(=O)Nc4ccccc4F)CC3)ccc2N1 (stereo not drawn)  93%
13. CCOc1ccccc1CNC(=O)CCCN1C(=O)COc2ccc(C)cc21  93%
14. COc1ccc(CNC(=O)C2CCN(S(=O)(=O)c3cccc(-c4noc(C)n4)c3)CC2)cc1  92%
15. COc1ccc(CNC(=O)CN2C(=O)CSc3ccc(S(=O)(=O)N4CCOCC4)cc32)c(OC)c1  91%
16. Cc1ccc(C2=Nc3ccccc3N(CC(=O)NCc3ccc(F)cc3)C(=O)C2)cc1C  90%
17. Cc1cc(C)cc(OCC(=O)N(Cc2ccc(C)o2)C2CCS(=O)(=O)C2)c1 (stereo not drawn)  89%
18. Cc1ccc(CNC(=O)CCCN2C(=O)COc3ccc(C)cc32)cc1  85%
19. CCC(=O)N1CCc2cc(S(=O)(=O)CCC(=O)Nc3ccc(OC(F)(F)F)cc3)ccc21  83%
20. COc1cc(OC)cc(C(=O)Nc2ccc(S(=O)(=O)Nc3ncccn3)cc2)c1  82%
21. Cc1ccc(NC(=O)N2CCC(CN3CCCC3)CC2)c(C)c1  80%
22. O=c1c2sc3ccccc3c2n(Cc2cccc(F)c2)c(=O)n1Cc1ccccc1  78%
23. CCn1c(SCc2ccccc2Cl)nc(=O)c2c(C(=O)OC)cc(C3CC3)nc21  77%
24. COc1cccc(CNC(=O)CN2C(=O)COc3ccc(S(=O)(=O)Nc4ccccc4)cc32)c1  77%
25. Cc1cccc(NC(=O)c2cc(S(=O)(=O)NCCc3ccccc3)ccc2F)c1C  73%
26. COC(=O)c1ccc(Cl)cc1NC(=O)N1CC2CCCN2c2ccccc21 (stereo not drawn)  71%
27. CCn1c(SCc2ccccc2C)nc(=O)c2c(C(=O)OC)cc(C3CC3)nc21  71%
28. Cc1ccc(Cl)cc1NC(=O)CSCc1cnn(-c2ccccc2)c1-n1cccc1  70%
29. Cc1cccn2c(=O)c3cc(C#N)c(=O)n(-c4nnc(SCc5ccccc5F)s4)c3nc12  70%
30. CC1CCc2c(sc(NC(=O)COc3ccccc3C(C)(C)C)c2C#N)C1 (stereo not drawn)  67%
31. COc1ccc(CNC(=O)CN2C(=O)COc3ccc(S(=O)(=O)Nc4ccccc4)cc32)cc1  66%
32. O=C(O)C(=Cc1ccc(-c2cccc(C(F)(F)F)c2)o1)C(=O)O  65%
33. COc1cc(OC)c(NC(=O)CSC2=Nc3ccccc3N=C(c3ccc(F)cc3)C2)cc1Cl  65%
34. Cc1ccc2c(c1)N(CCC(=O)NCc1ccc(F)cc1)C(=O)CO2  62%
35. Cc1ccc(C2=Nc3ccccc3N(CC(=O)NCc3ccc(Cl)cc3)C(=O)C2)cc1C  55%
36. Cc1ccc2c(c1)N(CC(=O)NCCc1ccccc1)C(=O)CO2  45%

For COc1ccc(C(=O)Nc2nc3ccccc3n2CCOc2ccc(Cl)cc2)cc1, the survival was -5% (active).
CCn1c(SCc2ccccc2F)nc(=O)c2c(C(=O)OC)cc(C3CC3)nc21 was tested, and the survival was 52% (active).
For Cc1ccc(CNC(=O)CN2C(=O)CC(c3ccc(C)c(C)c3)=Nc3ccccc32)cc1, the survival was 52% (active).
For Cc1ccc(CNC(=O)CN2C(=O)COc3ccc(S(=O)(=O)Nc4ccccc4)cc32)cc1, the survival was -4% (active).
In the case of Cc1ccc(CNC(=O)CCN2C(=O)COc3ccc(C)cc32)cc1, the survival is reported as 50% (active).
COc1ccc(CCNC(=O)CN2C(=O)COc3ccc(C)cc32)cc1OC was tested, and the survival was 45% (active).
With Cc1ccc2c(c1)N(CCC(=O)NCc1ccccc1Cl)C(=O)CO2 the survival was 40% (active).
